{"source": "PubChem BioAssay (NCI)", "note": "The panel holds about 83,000 compounds, 20% with a hit somewhere; the sample as a whole holds those more often.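 Interpretation: 100, growth as untreated; towards 0, rising growth inhibition; 0, no net growth; 0 to -100, cell death. Compounds scoring below 10 were considered active.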 Values without a mark were called inactive. Activity calls are given as the source filed them.", "data": [{"tested_on": "A549/ATCC NSCLC", "assay": "NCI-60 one-dose screen, 48 h (100 = growth as untreated, 0 = no growth, -100 = all killed)", "details": "10 µM unless noted", "values": [{"smiles": "CN(C)C(=S)N=Nc1c(O)[nH]c2ccccc12", "growth": "-10.6% (active)"}, {"smiles": "NC(N)=N/N=C(/c1ccccc1)c1ccc(F)cc1", "growth": "-15.1% (active)"}, {"smiles": "CC(=O)c1cc2c(N)c(C(=O)Nc3cccc4ccccc34)sc2nc1C", "growth": "22%"}, {"smiles": "O=c1ccccc(-c2ccc(Br)cc2)c1O", "growth": "11%"}, {"smiles": "CCCCC(=O)OCC1OC(n2cnc3c(=S)nc[nH]c32)C(OC(=O)CCCC)C1OC(=O)CCCC", "note": "(centres undefined)", "growth": "39.8%"}, {"smiles": "CC/C=C\\C[C@H]1C/C=C2/C(=O)C=C[C@H]2C/C=C\\CCCC(=O)O1", "growth": "29.5%"}, {"smiles": "CCNc1ncnc2c1cnn2C1CCCO1", "note": "(centres undefined)", "growth": "95.4%"}, {"smiles": "C=C1C(=O)O[C@H]2[C@H]1CC/C(COC(=O)NCCc1ccc(OC)c(OC)c1)=C\\CC[C@@]1(C)O[C@@H]21", "growth": "86.4%"}, {"smiles": "O=C(Cc1ccc(/C=C/C(=O)c2ncc[nH]2)cc1)Nc1ccc(F)cc1", "growth": "25.6%"}, {"smiles": "Clc1ccc2c(NCCCNc3nc(-n4ccnc4)nc4ccccc34)ccnc2c1", "growth": "92.3%"}, {"smiles": "CCc1nc(N)nc(N)c1C#CC(C)c1ccc(-c2ccncc2)cc1Cl", "note": "(centres undefined)", "growth": "9.61% (active)"}, {"smiles": "Cc1cc2c3ccccc3ccc2[n+]2ccccc12", "growth": "-16.9% (active)"}, {"smiles": "COc1ccc(SC2c3ccc(C)cc3Oc3nc(N)c(C#N)c(N)c32)cc1", "note": "(centres undefined)", "growth": "19.9%"}, {"smiles": "NC(=NC1C2CC3CC(C2)CC1C3)Nc1ccc(I)cc1", "note": "(centres undefined)", "growth": "26.1%"}, {"smiles": "CC(=O)OCCC/C(=C/c1cc2ccccc2c2ccccc12)[N+](=O)[O-]", "growth": "-94.6% (active)"}, {"smiles": "COc1cc(C(=O)/C=C/c2cccnc2Nc2ccc(Cl)cc2)cc(OC)c1OC", "growth": "-29.2% (active)"}, {"smiles": "CCOc1ccc(-n2nc(C(=O)Nc3cc(OC)c(OC)c(OC)c3)nc2-c2cc(OC)c(OC)c(OC)c2)cc1", "growth": "86.9%"}, {"smiles": "CC(=O)Oc1ccc(Cl)cc1CN(C(C)=O)C1CCCCC1", "growth": "106%"}, {"smiles": "COc1cc(-c2nn(-c3ccc(Br)cc3)cc2C(=O)O)ccc1O", "growth": "105%"}, {"smiles": "COc1cc2nnc3c4cccnc4[nH]c3c2cc1OC", "growth": "47.2%"}, {"smiles": "CCNC(=O)Oc1ccc(/C(=C(\\C)c2ccc(Cl)cc2)c2ccc(OCCN(CC)CC)cc2)cc1", "growth": "45.8%"}, {"smiles": "CCc1nc(N)nc(N)c1C#CC(C)c1cc(-c2ccnc(C)c2)c2oc(C)nc2c1", "note": "(centres undefined)", "growth": "3.87% (active)"}, {"smiles": "CC1=C(O)C(=O)C(C(C#N)(C#N)C(C#N)C#N)C1", "note": "(centres undefined)", "growth": "101%"}, {"smiles": "CN(C)c1ccc(NC(=O)c2ccc(/C=C/C(=O)c3ncc[nH]3)cc2)cc1", "growth": "63.1%"}, {"smiles": "CN(C)c1ccc(N=Nc2ccccn2)c(O)c1", "growth": "11.8%"}, {"smiles": "O=C1C=CC(=O)N1c1ccc2c(c1)Cc1cc(F)ccc1-2", "growth": "97.9%"}, {"smiles": "CCCCn1cnc2c(Sc3c([N+](=O)[O-])ncn3C)nc(N)nc21", "growth": "88.2%"}, {"smiles": "NC(CSC(c1ccccc1)(c1ccccc1)c1ccc(Cl)cc1)C(=O)O", "note": "(centres undefined)", "growth": "-9.59% (active)"}, {"smiles": "Oc1ccc(N=Cc2ccccc2O)cc1", "growth": "101%"}, {"smiles": "Clc1ccc2c(NCCNc3nc(N4CCCCC4)nc4ccccc34)ccnc2c1", "growth": "0.13% (active)"}, {"smiles": "CCN1CCN(c2nc(NCCCNc3ccnc4cc(Cl)ccc34)c3ccccc3n2)CC1", "growth": "18.8%"}, {"smiles": "CCOC(=O)c1sc(Nc2ccc(Cl)cc2)nc1C", "growth": "15.2%"}, {"smiles": "CN1C(=O)C2(SCC(C(=O)NCc3ccccc3)N2C(=O)C2CCCCC2)c2ccccc21", "note": "(centres undefined)", "growth": "93.6%"}, {"smiles": "CSc1ccc(-c2ccccc(=O)c2O)cc1", "growth": "11.5%"}, {"smiles": "CC(=O)c1cc2c(N)c(C(=O)Nc3cccc(F)c3C)sc2nc1C", "growth": "56.5%"}, {"smiles": "COc1ccc2c(c1)C(=O)/C(=C/c1ccccn1)CC2", "growth": "95.2%"}, {"smiles": "O=C(Cc1ccc(/C=C/C(=O)c2ncc[nH]2)cc1)Nc1ccccc1", "growth": "57.2%"}, {"smiles": "COc1cccc2c1C(=O)c1c(O)c3c(c(O)c1C2=O)C[C@](O)(C(=O)CO)C[C@H]3O[C@@H]1C[C@@H](NC(=O)CCCN(C)C2(c3ccc(F)cc3)CC3CCC2C3)[C@H](O)[C@@H](C)O1", "note": "(some centres undefined)", "growth": "-80.1% (active)"}, {"smiles": "COc1cccc2c1C(=O)c1c(O)c3c(c(O)c1C2=O)C[C@](O)(C(=O)CO)C[C@H]3O[C@@H]1C[C@@H](NC(=O)CCCCCN(C)C2(c3ccc(F)cc3)CC3CCC2C3)[C@H](O)[C@@H](C)O1", "note": "(some centres undefined)", "growth": "19.7%"}]}]}
